# Assay outcomes from PubChem.
# Shown are actives, neighbours in structure and some others; about 8% of the full set was active somewhere.
# HCMV inh: qHTS Assay for inhibitors of the human cytomegalovirus (HCMV); HFF cells, HCMV-luciferase reporter, 72 h; active compounds read low; activity change, negative = inhibition, % at 57.5 µM; 410,000 compounds, 4.5% hits; in the data active means activity change below about -60%; inconclusive means no clear call, values can overlap the other calls; inactive means above about -39%
#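 Two-dose cell screen: HFF monolayers treated with compounds and infected with luciferase-expressing HCMV at 1 PFU/cell, 72 h at 37C, then lysed for luciferase measurement.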
# FMDV antiviral: High Throughput Screening for Foot and Mouth Disease Virus Antivirals. FMDV antiviral cell-based qHTS. Potency, µM (titrated, usually from 57.9 µM), usual class: inhibitors. 410,000 compounds, 1.2% hits; calls by dose curve; tested in HEK293T cells; further: read-out not given here; nearly all actives have a fitted effect of over 45% in size
# HCV inhibitor: qHTS Assay for Inhibitors of Hepatitis C Virus (HCV). Potency, µM (highest dose often 41.8 µM), most hits filed as inhibitors. Huh7.5.1 HCVcc-Cre infection, luciferase reporter, 44 h. 340,000 compounds, 3.4% hits; active means well fitted inhibition curve with a large enough effect; inconclusive means small, poorly fitted or top-dose-only effect, or another doubt; inactive means no such curve, though single readings can be large or run the other way
#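 Infectious HCV cell culture screen: compound-treated cells (1,000/well, pre-plated 4 h) are infected with HCVcc-Cre at roughly 0.5 moi and grown 44 h. Infection is quantified by luciferase signal after 15 min substrate incubation at room temperature.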
# Lassa entry inh: qHTS for Inhibitors of binding or entry into cells for Lassa Virus; 300,000 compounds, 1.2% hits; AID 540256, 2011; Potency, µM (series often up to 37.9 µM), hits mostly inhibitors; Lassa virus pseudotype entry inhibition, cell reporter; calls by dose curve; tested in HEK293 cells; further: nearly all actives have a fitted effect of over 50% in size
# Marburg entry inh: qHTS for inhibitors of binding or entry into cells for Marburg Virus | Marburg virus pseudotyped entry inhibition, cell reporter | Potency, µM (titrated, usually from 37.8 µM), most hits filed as inhibitors | 300,000 compounds, 1.8% hits; calls by dose curve; tested in HEK293 cells
# SARS PLP yeast: qHTS of Yeast-based Assay for SARS-CoV PLP; S. cerevisiae expressing SARS-CoV PLpro, growth rescue; Potency, µM (top dose mostly 32.9 µM), most hits filed as activators; 330,000 compounds, 0.19% hits; AID 485353, 2010; calls by dose curve; further: nearly all actives have a fitted effect of over 55% in size
# Numbers stand for hits; - = inactive; ? = inconclusive; . = no result given.
SMILES,HCMV inh,FMDV antiviral,HCV inhibitor,Lassa entry inh,Marburg entry inh,SARS PLP yeast
O=C(NCCO)c1cccc2c1C(=O)c1ccccc1-2,-,-,-,-,-,-
CSc1ccccc1C(=O)N1CCN(c2cccc(Cl)c2)CC1,-,-,?,5.6µM,?,-
COc1ccc(Oc2ccc(/C=C/C(=O)c3cccc(OC)c3)cc2[N+](=O)[O-])cc1,?,31.6µM,?,?,?,-
Cc1ccc(NC(=O)Cc2n[nH]c(=O)c3ccccc23)cc1S(=O)(=O)N1CCCCCC1,-69,-,10µM,?,?,-
CCC1(OC(=O)CN)C(=O)OCc2c1cc1n(c2=O)Cc2cc3ccccc3nc2-1 (centres undefined),.,-,?,?,?,-
COc1ccc(CC(=O)Nc2ccc3c(c2)CCC3)cc1OC,-,?,?,11.2µM,?,-
CN(C)C(=O)c1ccc(Nc2cc3c(cn2)cc(-c2cccnc2)n3Cc2ccccc2)cc1,-,.,.,.,.,.
CC(C)c1ccc(/C=C(\c2nc3ccccc3[nH]2)S(=O)(=O)c2ccccc2)cc1,-101,10µM,13µM,?,?,-
Cc1ccc(C(CNS(=O)(=O)c2ccc(Br)cc2)N2CCN(C)CC2)cc1 (centres undefined),-,-,8.9µM,-,?,-
O=C(Nc1ccc(Cn2cccn2)cc1)c1ccc(COc2ccc(Br)cc2)cc1,-,-,-,-,-,-
COc1cccc(-c2nc3cc4c(cc3cc2CN(C(=O)c2cccs2)C2CC2)CCC4)c1OC,.,31.6µM,.,.,.,.
COc1ccc(/C=C(\C#N)C(=O)NC(C)c2ccccc2)cc1O (centres undefined),?,-,-,-,-,-
OC(COc1ccccc1)CN1CCC(Cc2ccccc2)CC1 (centres undefined),-,-,-,?,?,-
Cc1cc2ccccc2n1CCNC(=O)c1ccccc1F,-,-,.,-,-,.
COc1cccc(OC)c1OCc1cc(C2C3CCCC=C3C(C#N)=C(N)C2(C#N)C#N)c(C)cc1C (centres undefined),-,?,-,20µM,?,-
Cc1ccc(S(=O)(=O)c2nnn3c2nc(NCc2ccc4c(c2)OCO4)c2sccc23)cc1,-,-,.,-,.,.
CN1CCC(Nc2nc(Br)cnc2N)CC1,-,.,.,.,.,.
Cn1nccc1C(=O)N(CCN1CCCCC1)CC1CCCN(C2CCCC2)C1 (centres undefined),-,-,14.1µM,-,?,-
COc1ccc(CNC(=O)C2CCN(c3nc4ccccc4[nH]3)CC2)cc1OC,-,-,.,-,.,.
C[C@@H](C(=O)Nc1ccc2c(c1)OCCO2)n1c(=O)[nH]c2ccccc2c1=O,-70,?,-,.,.,-
Cc1cccc(N2CCN(CCNC(=O)Nc3ccc(Cl)cc3)CC2)c1C,-99.2,-,.,-,-,.
COc1cc(=O)n2c(c1C(=O)NC(C)c1ccco1)CCN(Cc1ccccc1C(F)(F)F)CC2 (centres undefined),.,-,.,.,.,.
CC(Sc1nc(N(C)C)nc(N2CCOCC2)n1)C(=O)Nc1ccccc1 (centres undefined),-,-,?,-,-,-
CCN(CC)C(=O)c1cccc(NC(=O)c2cc(C3CC3)nc3c2cnn3C(C)C)c1,-,-,7.08µM,.,.,-
S=C(c1cn(CCOc2ccccc2)c2ccccc12)N1CCCC1,-,-,11µM,-,?,-
SMILES,HCMV inh,FMDV antiviral,HCV inhibitor,Lassa entry inh,Marburg entry inh,SARS PLP yeast
Cn1c(C(=O)N2CCN(c3ccc(Cl)cc3)CC2)cc2c(=O)[nH]c3ccccc3c21,-,-,?,-,?,-
COc1ccc(NC(=O)c2nn(C)c(=O)c3ccccc23)cc1S(=O)(=O)Nc1ccccc1Cl,-,-,13µM,.,.,-
COc1ccc(/C=C/c2nc(S(=O)(=O)c3ccccc3)c(N(C)C)o2)cc1,-,-,22.4µM,.,.,-
CCOc1ccc(C(=O)Nc2ccc(C(=O)N3CCOCC3)cc2)c(OCC)c1,-,-,14µM,-,-,?
NC(=O)c1cc([N+](=O)[O-])ccc1NCc1cccc([N+](=O)[O-])c1,-,-,-,.,.,-
CCCCS(=O)(=O)N1C2=NC3=C(C(=O)N(CCOC)C3=O)C3N(C)c4ccccc4[C@]23C[C@H]1CO (some centres undefined),.,.,.,.,-,.
COCCn1cc(C(=S)N2CCCCC2)c2ccccc21,-,-,-,-,-,-
Cc1ccc(CNC(=O)Cn2ccn(-c3ccc(F)cc3)c(=O)c2=O)cc1,-,-,.,-,.,.
Cc1c(C)n(Cc2ccccc2)c2ncnc(Cl)c12,-88.3,?,?,.,.,-
Cc1cc(C)c(C(=O)CSc2n[nH]c(-c3ccncc3)n2)c(C)c1,-66,-,-,-,?,-
CCNC(=O)c1ccc(-n2c(-c3ccccc3)cc3c2CCCCC3)cc1,-,-,.,-,.,.
Cc1ccc(-c2nc3c4ccccc4[nH]c(=O)n3n2)cc1,-,-,.,?,?,.
CN(C)c1ccc(CC2C(=O)Nc3ccccc32)cc1 (centres undefined),-63,-,-,-,-,-
COc1ccc2c(=O)cc(-c3ccncc3)oc2c1OC,-,-,11.2µM,-,?,.
Cc1ccc(-n2cc(C(=O)Oc3cccc(C)c3)c3ccccc3c2=O)cc1,-,-,.,-,.,.
O=C(Nc1nnc(CSCc2ccc(Cl)cc2)s1)c1cccc([N+](=O)[O-])c1,-,-,-,?,-,-
COC(=O)[C@]12CCCCC=C1N(Cc1ccc(Cl)cc1Cl)C(=O)[C@H](CC(=O)N1CCCC1)C2,?,-,.,.,.,.
Cc1cc(NC(=O)c2ccc([N+](=O)[O-])cc2Cl)ccc1NC(=O)c1ccco1,-,-,7.9µM,-,-,-
Cc1cc(-c2ccccc2)n(-c2cc(N/N=C/c3ccccc3O)ncn2)n1,-96,?,?,4.5µM,8.9µM,-
Cc1ccc(NC(=O)C(=O)NCC(c2ccc3c(c2)OCO3)N2CCN(c3ccccc3)CC2)cc1 (centres undefined),-,-,.,-,.,.
Oc1nc(Nc2ccc(F)cc2)sc1/C=C1\C=Nc2ccccc21,?,-,?,?,?,-
Cc1oc(-c2ccccc2F)nc1CS(=O)(=O)CC(=O)N1CCN(c2cccc(C(F)(F)F)c2)CC1,-,35µM,.,-,?,.
CC(C)C1Nc2ccc(C(=O)NCCCN3CCOCC3)cc2NC1=O (centres undefined),.,-,-,-,-,-
Cc1ccc2c(c1)/C(=C/c1ccccc1C)C(=O)N2,-,-,-,?,11µM,-
O=C(CCl)Nc1cc(SCC(O)CO)cc([N+](=O)[O-])c1 (centres undefined),-99,14µM,1.6µM,?,?,-
COc1ccc(CNC(=O)C2CCN(S(=O)(=O)c3c(C)noc3/C=C/N(C)C)CC2)cc1,.,-,-,.,.,-
Cc1ccc(-c2csc(NC(=O)C3CSC4(C)CCC(=O)N34)n2)cc1 (centres undefined),-,-,-,-,-,-
CCOC(=O)N1CCc2c(sc(NCc3sccc3C)c2C(=O)Nc2ccc(OC)cc2OC)C1,-85.2,31.6µM,.,?,.,.
